From PubChem BioAssay AID652042 (Broad Institute, 2013)
The campaign covered roughly 1,100 compounds. About 350 (32%) were called active. No rule for the calls is given here. Only a sample is shown. Entries with a potency or affinity are not part of this list.

assay: viability loss in CEM21 cells – cell-based, CellTiter-Glo luminescence, cherry-picked, cytotoxicity control for viral fusion inhibitor project, dose response (AID 652042); conditions: CellTiter-Glo ATP luminescence, 24 h; series mostly up to 35 µM; activity change, negative = cytotoxicity: at the top concentration

SMILES | activity change, negative = cytotoxicity
O=S(=O)(NCCc1csc(-c2cccnc2)n1)c1ccc(Cl)s1 | -5.88% (inactive)
COc1cccc(/C=N/NC(=O)CC2C(=O)NN=C2C)c1O (stereo not drawn) | 5.99% (inactive)
CC(C)(C)OC(=O)N1CCc2onc(-c3ccc(Br)cc3)c2C1=O | 4.49% (inactive)
C=CC[n+]1c(-c2ccc(C)cc2)csc1NNC(=O)Nc1ccccc1 | 1.1% [at 8 µM] (inactive)
COc1ccc(C(C)=O)cc1CC1(C)C(=O)Nc2ccc(-c3ccccc3OC)cc21 (stereo not drawn) | -12.9% (inactive)
COc1cc(OCC(=O)NC(C)C)cc2c1C(=O)O[C@@H](C)CCCC(=O)CCCCC2 | -0.878% (inactive)
CSc1ccc(CN(C)C(=O)c2cccc(S(=O)(=O)N3CCN(Cc4ccccc4)CC3)c2)cc1 | -22.7% (inactive)
CSc1cccc(N2CC(C(=O)Nc3cccc(S(=O)(=O)N4CCCC4)c3)CC2=O)c1 (stereo not drawn) | -10.7% (inactive)
COc1cc(NC2c3ccccc3C(=O)N2Cc2ccc3c(c2)OCO3)cc(OC)c1OC (stereo not drawn) | -12.5% (inactive)
O=C(NC12CC3CC(CC(C3)C1)C2)OCCNC1CCCCC1 | -10.5% (inactive)
O=C1CCCC2=C1C(c1cccs1)Nc1ccccc1N2 (stereo not drawn) | 6.75% (inactive)
CC[C@]1(C(=O)OC)[C@H]2C(=O)N(Cc3ccccc3)C(=O)[C@H]2[C@H]2CN=C(SCc3ccc(C#N)cc3)N21 | -9.41% (inactive)
CCOc1ccc(NS(=O)(=O)c2ccc(C(=O)N(C)CCc3ccc(OC)c(OC)c3)cc2)cc1 | -5.56% (inactive)
CC(C)C[C@@H](CN(C)N=O)N(C[C@H](Cc1ccccc1)N(CCc1ccccc1)N=O)N=O | -17.2% (inactive)
CCc1nc2ccc(C(=O)N3CCN(C(=O)c4ccco4)CC3)cn2c1N(C)Cc1ccc(OC)cc1 | 3.73% (inactive)
C[C@@]12C(=O)N(Cc3ccccc3)CC(=O)N1[C@H]1c3ccccc3OC[C@@H]1[C@@H]2c1ccccc1 | -13.4% (inactive)
O=S1(=O)c2c(cccc2N2CCCCC2)O[C@H](COCc2ccccc2)CN1C1CC1 | -27.1% (inactive)
Cc1oc(-c2ccc(Cl)cc2)nc1CN1CCCC(C(=O)NCc2cccnc2)C1 (stereo not drawn) | -12% (inactive)
COc1ccc(CCNC(=O)C2CCCN(Cc3nc(-c4cccc(Cl)c4)oc3C)C2)cc1OC (stereo not drawn) | -21.6% (inactive)
Nc1cc(-c2ccccc2)nn1S(=O)(=O)c1ccc(F)cc1 | -10.4% (inactive)

SMILES | activity change, negative = cytotoxicity
c1cnc2ccc(C(c3nnnn3C3CCCCC3)N3CCCCC3)cc2c1 (stereo not drawn) | -0.125% (inactive)
c1ccc(CNc2ncnc3ccccc23)cc1 | -9.36% (inactive)
C=CCNc1ncnc2ccc(Br)cc12 | -12% (inactive)
CCN(C[C@H]1N[C@@](C)(C(=O)OC)[C@H]2C(=O)N(Cc3ccccc3)C(=O)[C@@H]12)S(=O)(=O)c1ccc(C(C)(C)C)cc1 | -18.3% (inactive)
CC1(Cc2ccc(Cl)cc2)C(=O)Nc2ccc(-c3cccnc3)cc21 (stereo not drawn) | -18.7% (inactive)
O=C(CNc1ccc(F)cc1)c1ccccc1 | -10.5% (inactive)
O=C(CCCCn1c(=O)[nH]c2ccccc2c1=O)N1CCN(c2cccc(C(F)(F)F)c2)CC1 | -23% (inactive)
COc1cccc(Cl)c1NC(=O)N1CCc2c([nH]c3ccccc23)C1C(F)(F)F (stereo not drawn) | -26.7% (inactive)
COc1ccc(N2CCN(C(=O)C3CCC(Cn4c(=S)[nH]c5ccccc5c4=O)CC3)CC2)cc1 (stereo not drawn) | -1.8% (inactive)
CC(C)CCSc1nc(N)c(C#N)cc1C#N | -12.2% (inactive)
COC(=O)C1(C(=O)OC)C[C@H](c2ccc(OC)cc2)N(Cc2ccccc2OC)[C@@H]1c1cccs1 | inactive
COc1ccc(CNc2ncnc3ccccc23)cc1 | -6.27% (inactive)
CC(C)(C)c1ccc(C(=O)Nc2ccc(CC(=O)O)cc2)o1 | 6.68% [at 16 µM] (inactive)
Cc1nn(C)c(C)c1CN(C)S(=O)(=O)c1ccc2ccccc2c1 | -10.7% (inactive)
CS(=O)(=O)N(Cc1ccc(Cl)cc1)c1ccc(C(=O)NCCC2=CCCCC2)cc1 | -5.94% (inactive)
Cc1ccc2c(c1)c1c3n2CCN(CC(N)=O)C3CCC1 (stereo not drawn) | -3.1% (inactive)
CO[C@H]1CN(C)C(=O)c2cc(NS(=O)(=O)c3ccc(Cl)cc3)ccc2OC[C@@H](C)N(C)C[C@@H]1C | 3.29% (inactive)
Cc1cc2ncn(S(=O)(=O)N3CCCCC3)c2cc1C | -4.91% (inactive)
CC(C)(C)c1ccc(C(=O)N2CCCCCC2=O)cc1 | 0.857% (inactive)
CC(=O)Nc1sc2c(c1C(c1ccc(F)cc1)N1CCOCC1)CCCC2 (stereo not drawn) | -20.5% (inactive)

SMILES | activity change, negative = cytotoxicity
CN(C[C@@H](CC1CCCCC1)N(C[C@H](Cc1ccccc1)N(CCc1ccccc1)N=O)N=O)N=O | -12.5% (inactive)
CC[C@]1(C(=O)OC)[C@H]2C(=O)N(Cc3ccccc3)C(=O)[C@H]2[C@H]2CN=C(SCC3CC3)N21 | -6.36% (inactive)
CO[C@@H]1CN(C)C(=O)c2ccc(NC(C)=O)cc2OC[C@@H](C)N(Cc2cncnc2)C[C@@H]1C | 1.19% (inactive)
COc1ccc(-c2cn3c(C)c(C(=O)Nc4cccc(NC(C)=O)c4)sc3n2)cc1 | 1.6% [at 16 µM] (inactive)
O=C(N/N=C/c1ccc(-n2ccnc2)cc1)c1cccs1 | -9.81% (inactive)
Cc1ccc(-n2nnnc2-c2cnn(-c3ccc(F)cc3)c2C(F)(F)F)cc1 | -12.1% (inactive)
CCc1ccc([C@H]2[C@@H]3C(=O)C[C@@H]4C(=O)N(C5CCCCC5)C(=O)[C@@H]4[C@@H]3CN2S(=O)(=O)c2ccc(C)cc2)cc1 | -1.79% (inactive)
COc1ccc(OC2C(=O)N(Cc3ccc4c(c3)OCO4)C2c2cccs2)cc1 (stereo not drawn) | -12% (inactive)
COC(=O)[C@H](Cc1ccccc1)NC(=O)Cn1cnc(C(=O)Nc2ccc(C)c(C)c2)n1 | 2.54% (inactive)
O=S(=O)(c1ccccc1Cl)N1CCCC1c1nc(-c2ccc(Cl)cc2)no1 (stereo not drawn) | -8.34% (inactive)
CCNC(=O)C[C@@H]1CC[C@@H]2[C@H](COC[C@@H](O)CN2C(=O)c2ccccn2)O1 | 2.57% (inactive)
COc1ccc(CCNc2oc(-c3cccc4ccccc34)nc2P(=O)(OC)OC)cc1OC | -3.52% [at 16 µM] (inactive)
COC(=O)C1(C(=O)OC)C[C@H](c2ccccc2)N(Cc2ccccc2OC)[C@@H]1c1ccccc1 | -15.9% (inactive)
COc1ccc(S(=O)(=O)Nc2ccc3c(c2)CC(=O)N([C@H](C)CO)C[C@H](C)[C@H](CN(C)S(=O)(=O)c2cccs2)O3)cc1 | -4.69% (inactive)
CC(C)CNS(=O)(=O)c1ccc(CCC(=O)N2CCN(Cc3ccc4c(c3)OCO4)CC2)cc1 | -1.06% (inactive)
CN1C(=O)C2(c3ccccc31)N(C)CC(c1ccccc1)C21SC(=S)N(Cc2ccco2)C1=O (stereo not drawn) | -11.9% (inactive)
C[C@@]12C(=O)N(Cc3ccco3)CC(=O)N1[C@H]1c3ccccc3OC[C@@H]1[C@@H]2c1ccccc1 | -10.9% (inactive)
O=C(NCCCN1CCc2ccccc2C1)Nc1ccc(Cl)cc1 | -12.5% (inactive)
